Measurements: the supplement of paper PMC3484114
± gives the standard deviation.

system: OVCAR-3-derived ovarian cancer stem-like cells (spheroids); experiment: cell growth relative to untreated control; higher = more growth (less inhibition); details: 2.29 µM; 96 h
Method in brief: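 Stem-like cells derived from OVCAR-3 spheroids were dissociated with trypsin and seeded at 50,000 cells/mL in stem cell medium in ultra-low attachment 96-well plates, then preincubated for 24 h. Each compound was added at 2.29 uM to 4 replicate wells and left for 96 h at 37°C, 5% CO2. Viability came from TOX8 resazurin fluorescence (ex 560/em 590 nm) read after 4 h. Percent growth was expressed relative to untreated wells, after blank subtraction and removal of outliers by the Grubbs test.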

Q: Which cell growth does the source give for `CC[C@]1(O)C[C@@H]2CN(CCc3c([nH]c4ccccc34)[C@@](C(=O)OC)(c3cc4c(cc3OC)N(C)[C@H]3[C@@](O)(C(=O)OC)[C@H](OC(C)=O)[C@]5(CC)C=CCN6CC[C@]43[C@@H]65)C2)C1` here?
A: 49.1 ± 11%

Q: For `OCCNCN(CNCCO)c1nc(N(CNCCO)CNCCO)nc(N(CNCCO)CNCCO)n1`, which cell growth is on record?
A: 126 ± 24%

Q: For `Cc1cc(O)c2c(c1)C(=O)c1cc(O)cc(O)c1C2=O`, which cell growth is on record?
A: 107 ± 17%

Q: For `CC(C)=CC1C(C(=O)O)C1(C)C` (centres undefined), which cell growth is on record?
A: 103 ± 37%

Q: `O=NN(CCCl)C(=O)NCc1ccc[n+]([O-])c1` was tested. Which cell growth did it give?
A: 76.9 ± 13%

Q: `O=S1(=O)CCN(c2ccccc2CC(c2c[nH]c3ccccc23)c2c[nH]c3ccccc23)CC1` was tested. Which cell growth did it give?
A: 104 ± 24%

Q: `COc1cc2c(c(O)c1OC)-c1c(cc(OC)c(OC)c1OC)C[C@@H](C)[C@@H](C)C2` was tested. Which cell growth did it give?
A: 82 ± 20%

Q: How did the cell growth turn out when `C[C@@H]1C[C@H]2OC(=O)[C@@]3(C)CCC[C@@](C)([C@@H]23)[C@@]1(O)CCc1ccoc1` was run?
A: 59.6 ± 12%

Q: For `COC(=O)c1ccccc1NC(=O)C(=O)CC(=O)c1ccccc1NC1=CC(=O)C(=O)c2ccccc21`, which cell growth is on record?
A: 65.5 ± 12%

Q: For `O=C(Nc1cccc(C(F)(F)F)c1)C(=O)C(C(=O)c1ccc(Cl)c(Cl)c1)C1OC(=O)c2ccccc21` (centres undefined), which cell growth is on record?
A: 102 ± 20%

Q: With `CC(=O)O[C@]1(C(C)=O)CC[C@H]2[C@@H]3C[C@H](C)C4=CC(=O)C=C[C@]4(C)[C@@]3(F)[C@@H](O)C[C@@]21C` as the molecule, how does the cell growth read?
A: 130 ± 81%

Q: How did the cell growth turn out when `COc1ccc2[nH]c3c(C)c4ccncc4c(C)c3c2c1` was run?
A: 65.8 ± 11%

Q: `CCCc1c(Cl)nc(Cl)nc1Cl` was tested. Which cell growth did it give?
A: 96.4 ± 19%

Q: How did the cell growth turn out when `C=C1CC[C@@H]2[C@](C)(CO)[C@H](O)CC[C@@]2(C)[C@@H]1C/C=C1/C(=O)OC[C@H]1O` was run?
A: 119 ± 38%

Q: How did the cell growth turn out when `COC1(O)C(=O)c2ccccc2OC1(OC)c1ccccc1` (centres undefined) was run?
A: 118 ± 26%

Q: `Nc1nc2n[nH]nc2c(=O)[nH]1` was tested. Which cell growth did it give?
A: 91.6 ± 14%

Q: `CN(C)[C@H]1CCC2[C@@H]3CCC4C[C@@H](NC(=O)NC(Cc5ccccc5)c5nccs5)CC[C@]4(C)C3CC[C@@]21C` (some centres undefined) was tested. Which cell growth did it give?
A: 76.9 ± 20%

Q: How did the cell growth turn out when `COc1cc2cc3c4cc(OC)c(OC)cc4cc[n+]3c(C)c2cc1OC.O=C(O)CS(=O)(=O)[O-]` was run?
A: 53.7 ± 9.7%

Q: `O=c1[nH]c(=O)n(C2CCCO2)cc1F` (centres undefined) was tested. Which cell growth did it give?
A: 24.9 ± 6.8%

Q: For `CCOC(=O)Nc1cc2c(c(N)n1)N=C(c1ccccc1)CN2`, which cell growth is on record?
A: 89.9 ± 15%

Q: For `Clc1ccc(-c2c(C3=NCCCN3)nnn2-c2ccc(Cl)cc2)cc1`, which cell growth is on record?
A: 156 ± 57%

Q: `O=C1C(Cl)=C(N2CCN(C3=C(Cl)C(=O)c4ccccc4C3=O)CC2)C(=O)c2ccccc21` was tested. Which cell growth did it give?
A: 52.1 ± 17%

Q: With `O=C(CC1(O)C(=O)Nc2c(Cl)cc(Cl)cc21)c1cccc2ccccc12` (centres undefined) as the molecule, how does the cell growth read?
A: 90.9 ± 16%

Q: For `CC(C)C1=CC2=CC[C@@H]3[C@](C)(CCC[C@@]3(C)C(=O)O)[C@H]2CC1`, which cell growth is on record?
A: 114 ± 10%

Q: With `O=[N+]([O-])c1ccccc1S(=O)(=O)c1ccccc1[N+](=O)[O-]` as the molecule, how does the cell growth read?
A: 77.1 ± 18%

Q: Which cell growth does the source give for `CCCCCCCCCCCCCCCCOP(=O)([O-])OCC[N+](C)(C)C` here?
A: 85.9 ± 16%

Q: How did the cell growth turn out when `CCCCCCCCCCNCCSSCc1ccc(Cl)cc1` was run?
A: 126 ± 23%

Q: How did the cell growth turn out when `CN(C)CCOc1ccc(I)cc1Cc1ccccc1` was run?
A: 74.4 ± 31%

Q: For `COc1ccc(-c2csc(=[N+]3CCCCC3)s2)cc1`, which cell growth is on record?
A: 80 ± 11%

Q: Which cell growth does the source give for `Cc1cc(O)c(/C=N/C(N)=S)c(=O)o1` here?
A: 92.5 ± 14%

Q: For `O=c1c(O)c(-c2ccc(O)c(O)c2)oc2cc(O)ccc12`, which cell growth is on record?
A: 94.3 ± 22%

Q: How did the cell growth turn out when `COC(=O)c1ccc(=O)c2nc3/c(=C/O)c(O)cc(=O)c3[nH]c12` was run?
A: 109 ± 44%

Q: How did the cell growth turn out when `O=[N+]([O-])c1cc(-c2nc(=S)[nH][nH]2)ccc1O` was run?
A: 98.5 ± 14%

Q: With `CC(=O)c1ccc(Oc2ccc(/C(C)=N/N=C(N)N)cc2)cc1` as the molecule, how does the cell growth read?
A: 32.4 ± 7.5%

Q: How did the cell growth turn out when `NC(=O)C1=C[C@H]2[C@H]3C=C[C@@]2(O)C(=O)O[C@@H]3O1` was run?
A: 91.3 ± 15%

Q: For `Cc1c(Cl)cccc1NC(=O)CC1Sc2ccccc2NC1=O` (centres undefined), which cell growth is on record?
A: 116 ± 8.3%

Q: Which cell growth does the source give for `CC1=C\C(O)CC(=O)Cc2nc(co2)C(=O)N2CCC=C2C(=O)OC(C(C)C)C(C)/C=C/C(=O)NC/C=C\1.CCC1NC(=O)C(NC(=O)c2ncccc2O)C(C)OC(=O)C(c2ccccc2)NC(=O)C2CC(=O)CCN2C(=O)C(Cc2ccc(N(C)C)cc2)N(C)C(=O)C2CCCN2C1=O` (centres undefined) here?
A: 80.8 ± 20%

Q: For `Cc1nc2c(o1)C(=O)c1ccccc1C2=Nc1ccccc1`, which cell growth is on record?
A: 123 ± 56%

Q: `COc1ccc(N=Cc2ccc(N(CCC#N)S(=O)(=O)c3ccccc3)cc2C)cc1` was tested. Which cell growth did it give?
A: 80.6 ± 28%
